{"source": "ChEMBL document CHEMBL2218924", "about": "“A broad activity screen in support of a chemogenomic map for kinase signalling research and drug discovery” (Biochem J, 2013)", "key": {"[1]": {"target": "T1, Ephrin type-B receptor 1 (Homo sapiens) (UniProt P54762)", "T1 sequence (whole entry)": "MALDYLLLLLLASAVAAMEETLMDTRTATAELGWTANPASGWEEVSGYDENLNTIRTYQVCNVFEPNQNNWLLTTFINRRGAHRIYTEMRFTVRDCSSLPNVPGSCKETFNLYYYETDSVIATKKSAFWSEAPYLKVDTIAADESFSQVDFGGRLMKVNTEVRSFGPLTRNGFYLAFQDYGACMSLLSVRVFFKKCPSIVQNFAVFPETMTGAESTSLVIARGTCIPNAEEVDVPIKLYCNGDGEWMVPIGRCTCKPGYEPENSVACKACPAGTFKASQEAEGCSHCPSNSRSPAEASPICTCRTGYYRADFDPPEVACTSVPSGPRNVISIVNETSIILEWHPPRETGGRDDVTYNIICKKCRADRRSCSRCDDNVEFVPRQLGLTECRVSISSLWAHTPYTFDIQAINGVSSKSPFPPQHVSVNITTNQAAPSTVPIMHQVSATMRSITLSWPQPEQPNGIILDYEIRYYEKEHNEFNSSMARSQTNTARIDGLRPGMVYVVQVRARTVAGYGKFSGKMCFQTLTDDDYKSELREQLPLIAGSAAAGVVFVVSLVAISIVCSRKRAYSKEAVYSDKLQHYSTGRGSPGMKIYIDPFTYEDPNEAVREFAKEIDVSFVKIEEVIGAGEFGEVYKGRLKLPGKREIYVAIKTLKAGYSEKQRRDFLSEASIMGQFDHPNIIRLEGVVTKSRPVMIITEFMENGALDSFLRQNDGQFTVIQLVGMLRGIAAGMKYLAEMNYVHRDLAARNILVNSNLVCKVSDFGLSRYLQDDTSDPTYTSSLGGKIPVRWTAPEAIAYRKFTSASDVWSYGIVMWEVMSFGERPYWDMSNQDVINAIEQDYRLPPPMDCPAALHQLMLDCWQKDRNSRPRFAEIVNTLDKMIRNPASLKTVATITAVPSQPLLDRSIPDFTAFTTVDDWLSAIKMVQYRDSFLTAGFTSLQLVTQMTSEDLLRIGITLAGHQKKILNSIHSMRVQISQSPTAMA", "conditions": "at 10 µM; call rule not given here"}, "[2]": {"target": "T2, Ephrin type-B receptor 2 (Homo sapiens) (UniProt P29323)", "T2 sequence (whole entry)": "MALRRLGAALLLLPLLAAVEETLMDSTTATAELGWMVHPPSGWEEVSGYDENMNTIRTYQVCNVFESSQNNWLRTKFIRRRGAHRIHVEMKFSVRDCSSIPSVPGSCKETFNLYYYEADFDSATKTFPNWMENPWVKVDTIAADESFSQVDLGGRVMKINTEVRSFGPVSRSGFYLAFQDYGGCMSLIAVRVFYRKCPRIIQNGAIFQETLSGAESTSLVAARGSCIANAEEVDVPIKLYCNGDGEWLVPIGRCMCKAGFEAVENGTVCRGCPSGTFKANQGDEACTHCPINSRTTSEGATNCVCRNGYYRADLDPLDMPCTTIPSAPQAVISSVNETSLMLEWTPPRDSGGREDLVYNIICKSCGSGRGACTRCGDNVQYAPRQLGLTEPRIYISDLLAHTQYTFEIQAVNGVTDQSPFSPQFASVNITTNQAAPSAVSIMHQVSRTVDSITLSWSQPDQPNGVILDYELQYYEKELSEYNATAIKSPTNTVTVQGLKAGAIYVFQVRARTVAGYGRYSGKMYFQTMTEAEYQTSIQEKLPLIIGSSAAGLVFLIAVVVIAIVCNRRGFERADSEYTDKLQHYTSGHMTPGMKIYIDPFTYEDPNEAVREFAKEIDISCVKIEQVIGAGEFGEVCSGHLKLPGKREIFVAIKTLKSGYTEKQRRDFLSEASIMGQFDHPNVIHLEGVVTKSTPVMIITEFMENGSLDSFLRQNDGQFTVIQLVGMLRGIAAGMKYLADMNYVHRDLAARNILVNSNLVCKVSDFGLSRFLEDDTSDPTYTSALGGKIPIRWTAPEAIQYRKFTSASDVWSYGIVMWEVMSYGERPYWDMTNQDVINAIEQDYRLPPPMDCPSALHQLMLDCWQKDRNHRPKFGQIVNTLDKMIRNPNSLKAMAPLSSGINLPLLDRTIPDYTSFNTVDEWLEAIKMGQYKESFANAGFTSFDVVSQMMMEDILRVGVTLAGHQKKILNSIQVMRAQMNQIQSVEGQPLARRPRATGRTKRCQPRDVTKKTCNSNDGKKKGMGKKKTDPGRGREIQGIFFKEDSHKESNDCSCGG", "conditions": "at 1 µM"}, "[3]": {"target": "T2, Ephrin type-B receptor 2 (Homo sapiens)", "conditions": "at 10 µM"}, "[4]": {"target": "T3, Ephrin type-B receptor 3 (Homo sapiens) (UniProt P54753)", "T3 sequence (whole entry)": "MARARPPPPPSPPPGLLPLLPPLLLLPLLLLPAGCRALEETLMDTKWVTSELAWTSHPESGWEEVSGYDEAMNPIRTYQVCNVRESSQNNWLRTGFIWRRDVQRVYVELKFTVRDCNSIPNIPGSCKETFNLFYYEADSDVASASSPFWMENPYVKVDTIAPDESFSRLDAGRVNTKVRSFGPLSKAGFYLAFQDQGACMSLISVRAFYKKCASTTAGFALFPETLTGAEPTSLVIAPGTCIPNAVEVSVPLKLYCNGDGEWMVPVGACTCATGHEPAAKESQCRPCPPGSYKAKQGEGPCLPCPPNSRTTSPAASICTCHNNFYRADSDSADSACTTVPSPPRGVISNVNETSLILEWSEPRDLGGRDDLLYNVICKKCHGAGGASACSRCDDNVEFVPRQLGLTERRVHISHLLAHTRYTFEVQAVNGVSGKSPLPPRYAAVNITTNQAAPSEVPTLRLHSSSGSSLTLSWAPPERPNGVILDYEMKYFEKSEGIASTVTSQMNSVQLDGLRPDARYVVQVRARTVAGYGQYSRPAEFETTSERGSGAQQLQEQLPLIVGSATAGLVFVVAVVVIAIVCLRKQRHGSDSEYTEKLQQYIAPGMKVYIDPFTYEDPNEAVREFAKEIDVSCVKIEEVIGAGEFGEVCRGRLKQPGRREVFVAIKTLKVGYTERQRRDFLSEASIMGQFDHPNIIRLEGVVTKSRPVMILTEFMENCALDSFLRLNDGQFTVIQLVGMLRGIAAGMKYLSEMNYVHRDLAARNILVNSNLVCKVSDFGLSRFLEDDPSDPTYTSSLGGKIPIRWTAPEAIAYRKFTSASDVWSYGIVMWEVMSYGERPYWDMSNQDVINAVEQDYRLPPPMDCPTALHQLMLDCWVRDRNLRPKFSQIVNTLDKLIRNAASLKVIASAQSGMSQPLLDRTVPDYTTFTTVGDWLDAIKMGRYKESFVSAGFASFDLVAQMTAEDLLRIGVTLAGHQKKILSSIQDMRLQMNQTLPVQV", "conditions": "at 1 µM"}, "[5]": {"target": "T3, Ephrin type-B receptor 3 (Homo sapiens)", "conditions": "at 10 µM"}, "[6]": {"target": "T4, Ephrin type-B receptor 4 (Homo sapiens) (UniProt P54760)", "T4 sequence (whole entry)": "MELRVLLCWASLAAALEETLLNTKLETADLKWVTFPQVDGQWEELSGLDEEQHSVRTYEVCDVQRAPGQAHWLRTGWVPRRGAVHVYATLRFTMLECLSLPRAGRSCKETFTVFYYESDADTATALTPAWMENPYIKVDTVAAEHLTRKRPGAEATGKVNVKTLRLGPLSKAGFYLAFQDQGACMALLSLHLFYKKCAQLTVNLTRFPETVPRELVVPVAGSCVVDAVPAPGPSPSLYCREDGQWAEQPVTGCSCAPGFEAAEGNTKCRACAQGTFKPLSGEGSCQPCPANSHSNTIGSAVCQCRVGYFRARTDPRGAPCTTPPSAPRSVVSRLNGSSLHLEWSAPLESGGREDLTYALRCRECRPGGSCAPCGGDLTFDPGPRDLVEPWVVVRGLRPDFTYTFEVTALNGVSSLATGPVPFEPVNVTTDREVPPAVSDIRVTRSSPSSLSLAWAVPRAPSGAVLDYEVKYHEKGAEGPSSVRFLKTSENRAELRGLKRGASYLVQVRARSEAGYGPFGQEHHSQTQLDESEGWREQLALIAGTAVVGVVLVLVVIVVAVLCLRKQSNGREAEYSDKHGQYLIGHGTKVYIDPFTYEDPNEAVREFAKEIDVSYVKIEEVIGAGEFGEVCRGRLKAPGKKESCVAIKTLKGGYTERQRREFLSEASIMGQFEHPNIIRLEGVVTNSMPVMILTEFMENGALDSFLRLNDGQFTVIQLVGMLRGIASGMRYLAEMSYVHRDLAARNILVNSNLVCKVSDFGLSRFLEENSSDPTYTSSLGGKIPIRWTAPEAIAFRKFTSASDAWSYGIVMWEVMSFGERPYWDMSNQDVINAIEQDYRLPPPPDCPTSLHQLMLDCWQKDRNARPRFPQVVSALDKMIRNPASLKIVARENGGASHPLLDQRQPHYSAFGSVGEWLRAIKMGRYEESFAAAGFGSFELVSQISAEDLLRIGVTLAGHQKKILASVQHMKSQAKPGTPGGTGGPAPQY", "conditions": "at 1 µM"}, "[7]": {"target": "T4, Ephrin type-B receptor 4 (Homo sapiens)", "conditions": "at 10 µM"}, "[8]": {"target": "Receptor tyrosine-protein kinase erbB-4 (Homo sapiens) (UniProt Q15303)", "sequence (Q15303 whole entry)": "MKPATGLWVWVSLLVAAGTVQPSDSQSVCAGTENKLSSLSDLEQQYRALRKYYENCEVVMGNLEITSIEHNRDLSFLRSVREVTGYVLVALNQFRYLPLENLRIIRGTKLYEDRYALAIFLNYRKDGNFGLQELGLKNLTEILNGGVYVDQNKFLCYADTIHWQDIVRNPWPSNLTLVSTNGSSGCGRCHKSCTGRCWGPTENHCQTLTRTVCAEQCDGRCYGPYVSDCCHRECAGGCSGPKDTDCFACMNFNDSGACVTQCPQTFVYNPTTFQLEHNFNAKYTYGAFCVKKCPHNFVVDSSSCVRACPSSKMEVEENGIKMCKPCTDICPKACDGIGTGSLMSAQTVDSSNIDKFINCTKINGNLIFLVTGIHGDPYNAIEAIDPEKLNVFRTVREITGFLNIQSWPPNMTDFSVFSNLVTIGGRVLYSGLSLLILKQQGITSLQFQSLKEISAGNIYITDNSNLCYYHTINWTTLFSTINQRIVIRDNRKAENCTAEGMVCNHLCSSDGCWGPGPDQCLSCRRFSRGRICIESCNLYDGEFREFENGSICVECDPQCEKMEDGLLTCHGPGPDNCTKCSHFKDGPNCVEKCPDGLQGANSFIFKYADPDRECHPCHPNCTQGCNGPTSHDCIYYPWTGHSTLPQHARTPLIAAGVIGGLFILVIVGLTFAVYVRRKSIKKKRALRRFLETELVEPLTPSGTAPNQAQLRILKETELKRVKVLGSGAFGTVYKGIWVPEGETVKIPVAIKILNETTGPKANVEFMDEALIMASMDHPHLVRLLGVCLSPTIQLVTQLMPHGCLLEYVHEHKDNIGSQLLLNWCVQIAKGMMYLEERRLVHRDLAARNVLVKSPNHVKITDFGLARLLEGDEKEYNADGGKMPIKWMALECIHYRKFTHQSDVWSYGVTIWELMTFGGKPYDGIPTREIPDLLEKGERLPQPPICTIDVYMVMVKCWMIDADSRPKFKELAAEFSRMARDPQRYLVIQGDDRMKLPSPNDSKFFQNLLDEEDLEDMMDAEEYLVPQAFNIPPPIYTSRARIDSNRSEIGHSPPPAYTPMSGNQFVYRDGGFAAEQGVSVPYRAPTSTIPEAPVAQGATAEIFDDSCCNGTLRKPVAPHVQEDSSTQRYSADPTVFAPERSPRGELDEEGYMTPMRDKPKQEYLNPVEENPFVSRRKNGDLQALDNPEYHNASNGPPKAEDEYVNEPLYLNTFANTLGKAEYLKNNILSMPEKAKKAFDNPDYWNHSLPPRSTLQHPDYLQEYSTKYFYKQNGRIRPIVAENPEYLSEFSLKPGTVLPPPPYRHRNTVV", "conditions": "at 1 µM"}, "[9]": {"target": "Receptor tyrosine-protein kinase erbB-4 (Homo sapiens) (UniProt Q15303)", "conditions": "at 10 µM"}, "[10]": {"target": "Focal adhesion kinase 1 (Homo sapiens) (UniProt Q05397)", "sequence (Q05397 2-1052 limits assumed)": "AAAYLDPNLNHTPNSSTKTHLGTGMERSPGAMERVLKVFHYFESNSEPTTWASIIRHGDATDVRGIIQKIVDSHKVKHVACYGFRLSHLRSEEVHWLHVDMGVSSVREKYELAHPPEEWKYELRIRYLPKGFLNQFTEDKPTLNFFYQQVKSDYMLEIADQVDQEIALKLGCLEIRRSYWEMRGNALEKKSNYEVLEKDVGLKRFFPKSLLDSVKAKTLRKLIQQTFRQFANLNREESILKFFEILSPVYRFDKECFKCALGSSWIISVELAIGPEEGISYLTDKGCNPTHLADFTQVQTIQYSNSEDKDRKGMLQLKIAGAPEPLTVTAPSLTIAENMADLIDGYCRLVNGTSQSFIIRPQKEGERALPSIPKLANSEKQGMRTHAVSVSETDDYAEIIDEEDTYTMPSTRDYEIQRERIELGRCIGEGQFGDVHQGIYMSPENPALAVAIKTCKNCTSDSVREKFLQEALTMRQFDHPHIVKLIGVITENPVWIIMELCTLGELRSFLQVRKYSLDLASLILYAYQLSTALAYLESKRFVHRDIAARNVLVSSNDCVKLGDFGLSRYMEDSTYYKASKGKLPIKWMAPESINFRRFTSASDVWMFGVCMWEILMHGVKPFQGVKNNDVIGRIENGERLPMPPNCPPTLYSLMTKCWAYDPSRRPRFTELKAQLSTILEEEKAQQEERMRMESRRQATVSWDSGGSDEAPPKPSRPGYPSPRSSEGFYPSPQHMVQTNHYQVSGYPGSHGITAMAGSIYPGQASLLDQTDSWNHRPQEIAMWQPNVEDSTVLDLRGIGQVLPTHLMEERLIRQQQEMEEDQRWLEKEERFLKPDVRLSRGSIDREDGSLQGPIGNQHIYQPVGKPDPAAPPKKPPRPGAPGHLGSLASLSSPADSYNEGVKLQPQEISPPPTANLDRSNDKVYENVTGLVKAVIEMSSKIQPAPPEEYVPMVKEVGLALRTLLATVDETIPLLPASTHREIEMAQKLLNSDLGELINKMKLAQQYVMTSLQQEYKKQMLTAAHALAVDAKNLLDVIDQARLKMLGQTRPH", "conditions": "at 1 µM"}}}
{"compound": "Oc1n[nH]c2nnc(-c3c(-c4ccccc4)nn4ccccc34)cc12", "values": [{"measurement": "residual activity", "setting": "[1]", "value": 83, "unit": "%"}, {"measurement": "residual activity", "setting": "[2]", "value": 123, "unit": "%"}, {"measurement": "residual activity", "setting": "[3]", "value": 128, "unit": "%"}, {"measurement": "residual activity", "setting": "[4]", "value": "109% (inactive)"}, {"measurement": "residual activity", "setting": "[5]", "value": 103, "unit": "%"}, {"measurement": "residual activity", "setting": "[6]", "value": 86, "unit": "%"}, {"measurement": "residual activity", "setting": "[7]", "value": 80, "unit": "%"}, {"measurement": "residual activity", "setting": "[8]", "value": 92, "unit": "%"}, {"measurement": "residual activity", "setting": "[9]", "value": 75, "unit": "%"}, {"measurement": "residual activity", "setting": "[10]", "value": 98, "unit": "%"}]}
